These results are taken from PubChem BioAssay (NCI).

The panel holds about 83,000 compounds, 20% with a hit somewhere; the sample as a whole holds those more often.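 Plates (96-well) were seeded with cells, treated with compound at one concentration, and incubated for 48 hours before percent growth was determined.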 Values without a mark were called inactive. Calls of active or inactive are those of the source. The calls were made as follows: active = growth percent below 10; inactive = the rest.

Holding throughout (experiment): NCI-60 one-dose screen, 48 h (100 = growth as untreated, 0 = no growth, -100 = all killed)
Common to all, as to conditions: 10 µM unless noted

The subject of experiment [1] is HCT-15 colon.
Experiment [2] has as its system HT29 colon.
The subject of experiment [3] is SNB-75 CNS.
Experiment [4] has as its system SNB-19 CNS.
In experiment [5] the test system is U251 CNS.
Experiment [6] concerns PC-3 prostate.
Experiment [7] has as its system SK-MEL-5 melanoma.
Experiment [8] has as its system UACC-62 melanoma.
Experiment [9] has as its system SK-MEL-28 melanoma.
For experiment [10], the system named is SK-MEL-2 melanoma.
Experiment [11] relates to SN12C renal.
Experiment [12] deals with UO-31 renal.
Experiment [13] concerns TK-10 renal.
Experiment [14] has as its system ACHN renal.
Experiment [15] concerns CAKI-1 renal.
The subject of experiment [16] is A498 renal.
Experiment [17] concerns CCRF-CEM leukemia.
The test system of experiment [18] is MOLT-4 leukemia.
Experiment [19] relates to LOX IMVI melanoma.
Experiment [20] deals with EKVX NSCLC.

As for `COc1cc(C2CC(=O)Nc3c2cnn3Cc2ccco2)cc2c1OCCO2` (configuration not stated), the growth in [1] was 64.9%; in [2] it was 88.8%; in experiment [3] it was 77.5%; in experiment [4], 97.9%; in experiment [5], 84.6%; in experiment [6] it was 97.6%. In addition, the growth in experiment [7] is 75.5%; in experiment [8], 75.8%; in experiment [9], 75.7%; in experiment [10], 86.8%; in [11], 91.3%; in experiment [12] it was 97%. Further, the growth in experiment [13] is 102%; in experiment [14], 93.1%; in experiment [15], 96.9%; in experiment [16], 64.3%; in experiment [17] it was 111%; in experiment [18], 65.6%.

For `CN(C)C(=O)c1cc2cnc(Nc3ccc(-c4csc5c(=O)cc(N6CCNCC6)oc45)cc3)nc2n1C1CCCC1`, the growth in [1] is 19.9%; in experiment [2], -15.1% (active); in experiment [3] it was 20.5%; in experiment [4], 24.9%; in experiment [6], 10%; in experiment [7] it was 28.5%. Further, the growth was 24.6% in [8]; -62.9% (active) in [19]; 40.7% in experiment [9]; 33.6% in experiment [10]; 40.2% in [20]; 24.2% in experiment [11]. Also, the growth in experiment [12] was -10% (active); in [13], 26.6%; in [14], 16%; in [15], 43.2%; in [16], -7.2% (active); in experiment [17], 1.39% (active). For the same compound, the growth in experiment [18] is 4.52% (active).

As for `CCOC(=O)C(=Cc1ccccc1F)C(=O)OCC`, the growth in experiment [1] was 86.9%; in [2], 103%; in experiment [3], 83.4%; in experiment [4] it was 104%; in experiment [6], 87.6%; in [7], 92.8%. The growth is 94.9% in [8]; 86.4% in experiment [19]; 104% in experiment [9]; 98.4% in [10]; 97.6% in experiment [20]; 86.9% in experiment [11]. In addition, the growth was 87.7% in [12]; 123% in [13]; 92.7% in [14]; 96.5% in [15]; 131% in experiment [16]; 95.8% in experiment [17].

In the case of `NCc1cn2cc(Cl)sc2n1`, the growth in experiment [1] is 98.6%; in experiment [2] it was 105%; in [3], 92.6%; in experiment [4] it was 112%; in experiment [5], 93.2%; in experiment [6] it was 92.3%. Further, the growth in [7] was 103%; in experiment [8], 110%; in [9], 104%; in experiment [10], 102%; in [11], 105%; in experiment [12] it was 88.8%. The growth in experiment [13] was 92.1%; in experiment [14] it was 102%; in [15], 102%; in experiment [16], 90.8%; in experiment [17], 103%; in experiment [18], 110%.

For `C[C@@H]1CC[C@@H]2[C@@H]1[C@H](OC(=O)/C=C/c1ccccc1)[C@]1(c3ccccc3)C[C@@H](OC(=O)CO)[C@@]2(C)O1`, the growth in experiment [1] is 97.7%; in experiment [2], 92.2%; in experiment [3], 90.2%; in experiment [4], 96%; in experiment [6], 80.5%; in experiment [7] it was 94.8%. Moreover, the growth is 75.4% in [8]; 97.8% in [19]; 101% in experiment [9]; 97.7% in experiment [10]; 88.4% in [20]; 21.8% in experiment [11]. For the same compound, the growth in experiment [12] is -68.1% (active); in experiment [13], 98.6%; in experiment [14], 4.8% (active); in experiment [15] it was 15.4%; in experiment [16], -22.3% (active); in experiment [17], 93%. Further, in experiment [18], the growth was 92.1%.

Consider `Cc1nn(-c2nc3ccccc3[nH]2)c2c1C(c1ccc3c(c1)OCO3)CC(=O)N2` (configuration not stated), for which the growth in [1] was 47.6%; in experiment [2] it was 34.7%; in experiment [3], 39.8%; in experiment [4], 49%; in experiment [5] it was 30.5%; in [6] it was 21.6%. Also, the growth in [7] was 12.4%; in [8], 27.3%; in experiment [9] it was 82.3%; in experiment [10], 52.9%; in experiment [11], 41.9%; in experiment [12] it was 22.7%. The growth was 69.4% in experiment [13]; 31% in experiment [14]; 65.7% in [15]; -8.66% (active) in experiment [16]; 12.1% in [17]; -48.5% (active) in experiment [18].

As for `Nc1nc(-c2ccc(F)cc2)cc(-c2cnn(-c3ccccc3)n2)n1`, the growth in experiment [1] is 95.4%; in experiment [2], 93.5%; in experiment [3], 100%; in experiment [4], 104%; in experiment [6], 114%; in experiment [7], 104%. Moreover, the growth in experiment [8] was 91.1%; in experiment [19] it was 97.2%; in experiment [9] it was 107%; in experiment [10], 96%; in [20] it was 99.7%; in experiment [11], 111%. Moreover, the growth in [12] was 86.8%; in experiment [13], 121%; in [14] it was 100%; in experiment [15] it was 86.2%; in [16], 85.9%; in experiment [17] it was 103%. Besides, in experiment [18], the growth is 104%.

On to `COc1cc(C2CC(=O)Nc3c2c(C)nn3-c2nc3ccccc3[nH]2)cc(OC)c1OC` (configuration not stated), for which the growth in [1] is 101%; in experiment [2], 109%; in [3] it was 86.9%; in experiment [4], 93.4%; in experiment [5], 102%; in experiment [6], 75.2%. The growth is 99.7% in [7]; 97.2% in experiment [8]; 103% in experiment [9]; 106% in experiment [10]; 91.3% in [11]; 96.8% in experiment [12]. In addition, the growth was 109% in experiment [13]; 102% in experiment [14]; 114% in [15]; 78.2% in experiment [16]; 32% in experiment [17]; -42.5% (active) in experiment [18].
